The values below come from PubChem BioAssay (NCI).

The panel holds about 83,000 compounds, 20% with a hit somewhere; the sample as a whole holds those more often.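 Plates (96-well) were seeded with cells, treated with compound at one concentration, and incubated for 48 hours before percent growth was determined.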 Values without a mark were called inactive. The source made the active and inactive calls.

The subject of this experiment is M14 melanoma. Kind of experiment: NCI-60 one-dose screen, 48 h (100 = growth as untreated, 0 = no growth, -100 = all killed). The following applies: 10 µM unless noted. The protocol: Growth inhibition of the M14 human tumor cell line is measured as a screen for anti-cancer activity. Cells are grown in 96 well plates and exposed to the test compound for 48 hours. Compounds are tested at a single concentration, which is 10^-5 M for most compounds. The reported endpoint is percent growth (GI% or GIPRCNT), where numbers from 0 - 100% represent growth inhibition, and numbers from -100% - 0 represent cell death. For example, a value of 40 represents 60% growth inhibition. A value of 0 means no net growth occurred over the course of the experiment. A value of -40 indicates 40% of cells at the beginning of the experiment died by the end of the experiment. A value of -100 means all cells are dead at the end of the experiment.
NCI-60 Human Tumor Cell Lines Screen was performed using the standard one-dose NCI protocol, which is described in more detail at https://dtp.cancer.gov/discovery_development/nci-60/default.htm.
Compounds with GIPRCNT values below 10 were considered active. Activity score was based on GIPRCNT using the following formula: […]
Score is 0 for GIPRCNT values of 100 or above, 50 for GIPRCNT values of 0, and 100 for GIPRCNT values of -100.
As to `COc1ccc2[nH]c(-c3ccc(Cl)cc3)cc(=O)c2c1`, the growth is 95.1%. Then `COc1ccc(-c2n[nH]nc2-c2cc3ccccc3s2)cc1O`, with 12.4%. To `Nc1ccc(Cl)cn1` belongs 105%.

On to `CN1CCN(CCOc2ccc(-c3cnc4c(-c5cccc(F)c5)cnn4c3)cc2)CC1`, for which the growth was 2.02% (active). To `O=c1c(CNc2ccc(S(=O)(=O)Nc3ncccn3)cc2)coc2ccccc12` belongs 99.2%; to `COc1ccc2c(c1)c(-c1nc(-c3cn(C)c4ncccc34)cs1)cn2CCCN1CCCCC1`, -85.2% (active). For the compound `COC(=O)[C@@H]1[C@H]2C[C@H]3c4[nH]c5cc(OC)ccc5c4CCN3C[C@@H]2C[C@H](OC(=O)/C=C/c2ccnc(OC)c2)[C@H]1OC`, the growth was 93.2%. As to `Clc1ccccc1-c1nc(Nc2nc3ccccc3s2)nc(C(Cl)(Cl)Cl)n1`, the growth is 80.1%. As for `O=C1CNCCN1`, the growth is 105%.

On to `C=C(C)[C@@H]1CC[C@]2(C)[C@H](CC=C3[C@@H]4CC(C)(C)CC[C@]4(C(=O)OC)CC[C@]32C)[C@@]1(C)CC/C(N)=N/O`, for which the growth was 43.8%.

For the compound `Cc1csc(Nc2nc(-c3ccc(Cl)cc3)nc(C(Cl)(Cl)Cl)n2)n1`, the growth is 95.9%. To `Cn1cc(-c2csc(-c3cn(CCCN4CCCCC4)c4ccc(Br)cc34)n2)c2cccnc21` belongs -88.1% (active); to `Cn1cc(-c2csc(-c3cn(CCNC(=O)OC(C)(C)C)c4ccccc34)n2)c2cccnc21`, 61.1%. To `COc1ccccc1CNc1nc(N)nc2[nH]c3ccc(O)cc3c12` belongs 10.5%. Then `O=C(NCN1C(=O)c2cccc3cccc(c23)C1=O)N1CCC(Cc2ccccc2)CC1`, with 92.5%; and `NC(=O)NCC1CCCCC1`, with 104%; and `COc1cc(-c2cc(-c3nc4ccccc4[nH]3)[nH]n2)cc(OC)c1OC`, with 39.4%. Turning to `C=C(C)[C@@H]1CC[C@]2(C(=O)O)CC[C@]3(C)[C@H](CC[C@@H]4[C@@]5(C)C/C(=C/c6ccc(OC)cc6)C(=O)C(C)(C)[C@@H]5CC[C@]43C)[C@@H]12`, the growth was 25.3%. Take `O=C1c2cc3c(cc2-c2c1c1ccc(F)cc1c(=O)n2CCCN1CCOCC1)OCO3`: the growth is 23.2%. For the compound `CCSc1ncnc2c1ncn2C1OC(CO)C(O)C1O` (stereo not given), the growth was 29.6%.

As for `CCCC(=O)N1CCCCC1CC` (stereo not given), the growth is 114%. In the case of `COc1cnc2c(c1)C(=O)c1c-2n(CCCNC2=NCCS2)c(=O)c2cc([N+](=O)[O-])ccc12`, the growth is -73.5% (active).

Take `CC1(n2nnnc2N2CCCN(c3ncccc3N)CC2)CCC1`: the growth is 97.8%. Then `Cc1c(C)c2c(c(C)c1NC(=O)CCCCCCC(=O)O)CCC(C)(CCCC(C)CCCC(C)CCCC(C)C)O2` (stereo not given), with 82.7%. Take `CC(=O)O[C@H]1CC[C@]2(C)[C@H]3CC=C4[C@@H]5[C@H](C)[C@@H](C)CC[C@]5(C(=O)NCCNCCNCCN)CC[C@@]4(C)[C@]3(C)CC[C@H]2C1(C)C`: the growth was 88.1%.

Take `COc1cc(/C=N/Nc2ncnc3c2c(C)nn3-c2ccc(F)cc2)ccc1O`: the growth was 102%. `COc1cccc(-c2nn(-c3ccccc3)cc2-c2ccnc(NCCCO)c2)c1`: the growth was 12.8%. Then `O=C1c2cccc3cccc(c23)C(=O)N1CC#Cc1ccc2c3c(cccc13)C(=O)N(CCN1CCNCC1)C2=O`, with 101%. To `C=COCCCCCCCCCCCCCCCCCC` belongs 113%. Then `CC(=O)OC[C@]12CC[C@@H](/C(C)=N/O)[C@@H]1[C@H]1CC[C@@H]3[C@@]4(C)CCCNC(C)(C)[C@@H]4CC[C@@]3(C)[C@]1(C)CC2`, with 78.1%; and `Brc1ccc2[nH]cc(-c3nc(-c4c[nH]c5ncccc45)cs3)c2c1`, with 8.64% (active).

Take `Cc1cc(N(CCNc2ccnc3cc(Cl)ccc23)Cc2ccco2)nc(Cl)n1`: the growth was -64.9% (active). For `c1ccc(-c2nc(Nc3ccc(-c4nc5ccccc5[nH]4)cc3)nc(N3CCOCC3)n2)cc1`, the growth is -80.7% (active). With `COc1cc(/C=C/c2cc(/C=C/c3ccc(O)c(OC)c3)n(-c3ccccc3)c(=O)n2)ccc1O`, the growth was 85.7%. To `C/C(=N\Nc1ccc2ccccc2n1)c1ccccn1` belongs -24.6% (active). To `COc1ccc2nc(-c3cc(-c4cc(OC)c(OC)c(OC)c4)n[nH]3)[nH]c2c1` belongs 9.11% (active); to `COC(=O)[C@]12CC[C@@H](C)[C@H](C)[C@@H]1C1=CC[C@@H]3[C@@]4(C)C(c5ncon5)=C[C@@](C)(CO)C4=CC[C@@]3(C)[C@]1(C)CC2`, -58.5% (active). As to `COc1ccccc1-n1cnc(N)c1C(=O)c1cc(OC)c(OC)c(OC)c1`, the growth is 44.5%.

Turning to `O=C1C(Cl)=C(Nc2ccc(S(=O)(=O)c3ccc(NC4=C(Cl)C(=O)c5ccccc5C4=O)cc3)cc2)C(=O)c2ccccc21`, the growth is -57.6% (active).

Consider `CN1CCN(c2nc(-c3cccc4ccccc34)nc3sc4c(c23)CCCCCC4)CC1`, for which the growth is 93.2%.
